D1 PAM – enhances dopamine response at the human D1 receptor; P21728; HEK293 TREx D1 cells, calcium flux, dopamine EC20 potentiation; potentiation, % at 10 µM; hit rate 0.036% among 360,000; in the data active = potentiation above about 30%; also: 0% is about no effect
Target sequence (P21728 whole entry, looked up): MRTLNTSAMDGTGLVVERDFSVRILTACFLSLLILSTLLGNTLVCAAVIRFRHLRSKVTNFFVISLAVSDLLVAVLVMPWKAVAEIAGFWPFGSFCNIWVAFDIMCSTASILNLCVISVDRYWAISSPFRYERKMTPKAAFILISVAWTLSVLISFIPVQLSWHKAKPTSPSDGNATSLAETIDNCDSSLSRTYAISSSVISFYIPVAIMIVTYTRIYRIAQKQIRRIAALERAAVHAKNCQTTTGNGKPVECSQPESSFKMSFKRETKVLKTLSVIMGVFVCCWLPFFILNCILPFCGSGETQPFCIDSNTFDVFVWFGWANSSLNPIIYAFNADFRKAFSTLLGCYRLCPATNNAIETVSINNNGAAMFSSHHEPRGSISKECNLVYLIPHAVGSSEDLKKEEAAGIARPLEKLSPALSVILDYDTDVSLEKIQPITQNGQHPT
D1 agonist – agonists of human D1 dopamine receptor; hit rate 1% among 360,000; AID 504660; activation, % at 2 µM; HEK293 T-REx D1 cells, calcium flux, agonist mode; P21728; also: 0% is about no effect
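Inducible HEK293 T-REx D1 cells, force-coupled to calcium signalling, were plated at 4000 cells/well with tetracycline and held overnight at 30 C. After no-wash calcium dye loading, compound-evoked calcium rise over 180 s flagged agonists.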
TRHR enhancer – allosteric enhancers of human TRH receptor. TRHR cells, fluo-8 calcium fluorescence, EC20 TRH enhancement. hit rate 0.66% among 360,000. enhancement, % at 2 µM. P34981. AID 493056; in the data active = enhancement above about 30%; also: 0% is about no effect
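TRHR-expressing cells loaded with fluo-8 calcium dye were read kinetically (ex 480/em 530) during compound addition, then stimulated with an EC20 of TRH (10 nM final). Enhancement of the Gq-mediated intracellular calcium response was scored.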
TRHR ag – activates the human TRH receptor. P34981. activation, % at 2 µM. hit rate 0.18% among 360,000. TRHR cells, calcium flux fluo-8, FDSS agonist mode. AID 493084; also: 0% is about no effect
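Read-out: compound-evoked intracellular calcium rise in TRHR cells, fluo-8 dye, kinetic FDSS fluorescence at 1 s/cycle following a 10-cycle baseline. Cells cultured overnight before dye loading (30 min–1.5 h, RT).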
D1 antag – antagonists of human D1 dopamine receptor; P21728; AID 504652; HEK293 TREx D1 cells, calcium flux, dopamine EC80; hits give low values; activity change, negative = inhibition, % at 10 µM; hit rate 3.2% among 360,000; in the data active = activity change below about -30%; also: % is scaled to controls: 0 for no effect and ±100 for the full control effect
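Compound effects on dopamine-evoked calcium signalling were measured in tetracycline-induced HEK293 Trex D1 cells. Dopamine at EC80 followed a 180 s compound pre-read, and fluorescence was tracked kinetically for 180 s more.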
Active calls of the source: *; x = no result shown; ! = not confirmed by another sample. Hits are enriched below; roughly 4.7% of the tested compounds scored in any of these assays. Rule as the data show it, unless noted: active = activation above about 30%; inactive = the rest.

SMILES	D1 PAM	D1 agonist	TRHR enhancer	TRHR ag	D1 antag
O=C(CCC(=O)c1cccs1)OCc1nnc(-c2ccccc2)o1	-8	2	0	-1	-39*
O=C(O)CCn1cnc2onc(-c3ccccc3Cl)c2c1=O	6	0	0	1	-3
CCOC(=O)c1c(C=O)c(C)n(Cc2ccc(C)cc2)c1C	18	104*	0	0	-56*
CCOC(=O)COc1ccc([N+](=O)[O-])cc1-c1ccnc2cc(-c3ccc(Cl)cc3)nn12	-1	0	1	1	-2
Cc1ccc(S(=O)(=O)N2[C@@H](c3ccccc3F)C(C(=O)O)=CC[C@H]2c2ccc(Cl)c(Cl)c2)cc1	-11	58*	1	0	-24
CCN(CC)c1ccc(C2=NNC(=O)CC2C)cc1[N+](=O)[O-] (stereo not given)	-9	3	21	-1	-44*
CC1Sc2ccc(S(=O)(=O)CCC(=O)N3CCN(c4cccc(Cl)c4)CC3)cc2NC1=O (stereo not given)	5	10	0	-1	-42*
COc1cc2[nH]cc(C(=O)NCc3ccccc3)c(=O)c2cc1OC	-6	3	-4	0	1
COc1ccc(Br)cc1S(=O)(=O)N1CCOCC1	0	2	-2	1	-10
Cc1ccccc1OCC(O)Cn1c(=N)n(CCN2CCOCC2)c2ccccc21 (stereo not given)	-6	5	2	0	-35*!
CCc1ccc(-c2cc(C)no2)cc1S(=O)(=O)Nc1ccc(Cl)cc1	-5	3	3	0	-7
O=C(Cc1ccccc1)N1CCN=C1SCc1cccc([N+](=O)[O-])c1	-4	0	31*	0	-23
CCOC(=O)c1cc(-c2ccc(C)cc2)n(CCCC(=O)Nc2cc(C)ccc2C)c1	-8	4	6	1	-6
CC(=O)Nc1ccc(NC(=O)CSc2nnc(NC(=O)Cc3ccc(F)cc3)s2)cc1	-20	1	-19	0	-53*
CSCSC1=C(C#N)C(c2ccc(Cl)cc2)C(C(C)=O)=C(C)N1 (stereo not given)	-13	5	-1	1	-31*
CCOC(=O)Cn1c(=O)c2c(nc3n2CCN3c2ccc(CC)cc2)n(C)c1=O	-3	18	-1	1	6
CN(C)c1ccc(S(=O)(=O)N2CCCCC2)cc1NC(=O)CN1C(=O)NC2(CCCC2)C1=O	4	-1	7	-1	-42*
COc1ccc(NC(=O)c2nnn(Cc3ccc(Br)cc3F)c2N)c(OC)c1	11	34*	4	12	25
CN1C(=O)c2cccc(NCCCN3C(=O)c4ccccc4C3=O)c2C1=O	1	4	0	2	-5
COc1ccc2oc(=O)c(C(=O)N3CCN(c4ccccc4)CC3)cc2c1	-1	0	-6	-1	-41*
Clc1ccccc1CN1CCN(CCCc2ccccc2)CC1	-8	3	-4	-3	-19
Cc1c(CCNC(=O)c2ccc(C(C)(C)C)cc2)sc2nc(-c3ccc(F)cc3)nn12	2	11	2	1	x
O=C(Cn1c(=O)oc2cc(S(=O)(=O)N3CCCCCC3)ccc21)NCc1ccccc1Cl	-8	12	0	0	-18
O=C(CSc1nnc(CNC(=O)c2c(F)cccc2Cl)o1)Nc1cccc(F)c1	-3	8	-4	0	-33*
COc1cccc(-n2nc(C(N)=O)c(O)cc2=O)c1	3	2	-3	1	-8
COc1cc(NC(=S)N2CCN(C(c3ccccc3)c3ccccc3)CC2)cc(OC)c1	2	5	2	1	-32*
CC(NC(=O)c1nn(C)c2c1CSc1ccccc1-2)c1ccccc1 (stereo not given)	2	2	1	0	4
COC(=O)CSc1ncnc2c1cnn2Cc1ccccc1	-3	42*	-2	-1	36
CC(C)CN(CC(C)C)c1nnc(NC(=O)Nc2cccc(C(F)(F)F)c2)s1	-2	0	4	-1	-16

High-throughput results (PubChem BioAssay)
